Experimental data taken from PMC11062922 (Nature Chemical Biology, 2023).
Where two headings read alike, the source gives them in different places.

Experiments:
Set-up in all cases: species or system human, MV4-11 + K-562 + COLO205 + SK-N-BE2 + OVCAR-8
[1] = system: AKT1; conditions: read-out: apparent Kd, n = 1
[2] = system: AKT2; conditions: read-out: apparent Kd, n = 1
[3] = system: LYN; conditions: read-out: apparent Kd; compound concentrations: 100 nM and 1000 nM (sheet 'Samples'), CATDS: 3.75888213105793E-2; n = 1
[4] = system: RIOK2; conditions: read-out: apparent Kd, n = 1
[5] = system: EGFR; conditions: read-out: apparent Kd, n = 1
[6] = system: GSK3A; conditions: read-out: apparent Kd, compound concentrations: 100 nM and 1000 nM (sheet 'Samples'), n = 1
[7] = system: GSK3B; conditions: read-out: apparent Kd, compound concentrations: 100 nM and 1000 nM (sheet 'Samples'), n = 1
[8] = system: FRK; conditions: read-out: apparent Kd; compound concentrations: 100 nM and 1000 nM (sheet 'Samples'), CATDS: 5.2265489654336902E-2; n = 1
[9] = system: DYRK1A; conditions: read-out: apparent Kd; compound concentrations:100 nM and 1000 nM (sheet 'Samples'); n = 1
[10] = system: ACVR1B; conditions: read-out: apparent Kd, n = 1
[11] = system: DDR1; conditions: read-out: apparent Kd; compound concentrations: 100 nM and 1000 nM (sheet 'Samples'), CATDS: 9.2725066561010094E-2; n = 1
[12] = system: TGFBR1; conditions: read-out: apparent Kd, n = 1
[13] = system: ACAD11; conditions: read-out: apparent Kd; compound concentrations:100 nM and 1000 nM (sheet 'Samples'); n = 1
[14] = compound concentrations:100 nM and 1000 nM (sheet 'Samples')

`Clc1ccc(-c2nn3ncccc3c2-c2ccnc(Nc3ccccc3)n2)cc1` [GW829055X] showed a potency estimated from few doses ([1]; compound concentrations: 100 nM and 1000 nM (sheet 'Samples'), CATDS: 3.4502228955022099E-2) of 1670 nM, a potency estimated from few doses ([2]; compound concentrations: 100 nM and 1000 nM (sheet 'Samples'), CATDS: 4.03721310315426E-2) of 1150 nM and a potency estimated from few doses [3] of 1350 nM. For the same molecule, the potency estimated from few doses ([4]; compound concentrations: 100 nM and 1000 nM (sheet 'Samples'), CATDS: 3.5482707178261498E-2) was 1560 nM.
Work on `Cl.Fc1cccc(COc2ccc(Nc3ncnc4cc(-c5ccc[nH]5)sc34)cc2Cl)c1` [GW693881A] yielded a potency estimated from few doses ([5]; compound concentrations: 100 nM and 1000 nM (sheet 'Samples'), CATDS: 0.260445959414705) of 495 nM.
With `Cn1cc(C2=C(c3cn(CCCN/C(N)=N/[N+](=O)[O-])c4ccccc34)C(=O)NC2=O)c2ccccc21` [RO0318161-000] the potency estimated from few doses ([6]; CATDS: 0.30578210093767899) was 1280 nM.
`Cn1cc(C2=C(c3ccccc3[N+](=O)[O-])C(=O)NC2=O)c2ccccc21` [RO0317753-000] was tested, and the potency estimated from few doses ([6]; CATDS: 0.31381008714401198) was 26.1 nM and the potency estimated from few doses ([7]; CATDS: 0.304149371612502) was 27.6 nM.
`CC(=O)Nc1ccc2c(C3=C(c4cn(C)c5ccccc45)C(=O)NC3=O)cn(C)c2c1` [RO0317596-000] was tested, and the potency estimated from few doses ([6]; CATDS: 0.16934615909466) was 626 nM and the potency estimated from few doses ([7]; CATDS: 0.12883781394947599) was 1100 nM.
`CS(=O)(=O)c1ccc(-c2nc3n(c2-c2ccncc2)CCC3)cc1` [SKF-105942] was tested, and the potency estimated from few doses ([2]; compound concentrations: 100 nM and 1000 nM (sheet 'Samples'), CATDS: 0.110414115877762) was 2470 nM.
`Cn1cc(C2=C(c3cn(CCCCCO)c4ccccc34)C(=O)NC2=O)c2ccccc21` [RO0318053-000] was tested, and the potency estimated from few doses ([6]; CATDS: 0.11270550310053699) was 467 nM and the potency estimated from few doses ([7]; CATDS: 0.11014328392113699) was 504 nM.
`COc1ccc(C2=C(c3cn(C)c4ccccc34)C(=O)NC2=O)cc1OC` [RO3206363-000] gave a potency estimated from few doses ([1]; compound concentrations: 100 nM and 1000 nM (sheet 'Samples'), CATDS: 7.5592220710657507E-2) of 180 nM, a potency estimated from few doses ([2]; compound concentrations: 100 nM and 1000 nM (sheet 'Samples'), CATDS: 8.3129465265060903E-2) of 149 nM and a potency estimated from few doses ([6]; CATDS: 4.8098017287816999E-2) of 503 nM. It also gave a potency estimated from few doses ([7]; CATDS: 4.2103313064090798E-2) of 722 nM.
With `COc1cc(N2CCN(C(C)C)CC2)ccc1Nc1nc(Nc2cccc(F)c2C(=O)O)c2cc[nH]c2n1` [GSK1819799A] the potency estimated from few doses ([1]; compound concentrations: 100 nM and 1000 nM (sheet 'Samples'), CATDS: 4.312239107291E-2) was 1940 nM, the potency estimated from few doses ([2]; compound concentrations: 100 nM and 1000 nM (sheet 'Samples'), CATDS: 4.3054850332127297E-2) was 1950 nM and the potency estimated from few doses [8] was 1130 nM.
In the case of `CCS(=O)(=O)c1ccc(OC)c(Nc2ncc(-c3cccc(F)c3)o2)c1` [GW621970X_KCGS], the potency estimated from few doses [9] is reported as 1660 nM.
Molecule `COc1ccc(-c2nn3ncccc3c2-c2ccnc(Nc3ccc4c(c3)OCCO4)n2)cc1` [GW827106X] has a potency estimated from few doses ([10]; compound concentrations: 100 nM and 1000 nM (sheet 'Samples'), CATDS: 6.5023219002079705E-2) of 849 nM, a potency estimated from few doses [11] of 461 nM and a potency estimated from few doses ([12]; compound concentrations: 100 nM and 1000 nM (sheet 'Samples'), CATDS: 4.6246179171744603E-2) of 1810 nM.
With `Cc1[nH]nc2c1N=C(c1ccccc1Cl)c1cc([N+](=O)[O-])ccc1N2` [RO0274406-000] the potency estimated from few doses ([6]; CATDS: 0.10002413728449901) was 504 nM and the potency estimated from few doses ([7]; CATDS: 0.102894851356177) was 472 nM.
For `Fc1cccc(COc2ccc(Nc3ncncc3C#Cc3ccccc3)cc2Cl)c1` [GW651576X], the potency estimated from few doses ([1]; compound concentrations: 100 nM and 1000 nM (sheet 'Samples'), CATDS: 4.6282631455897803E-2) was 2130 nM, the potency estimated from few doses ([5]; compound concentrations: 100 nM and 1000 nM (sheet 'Samples'), CATDS: 8.85764063435832E-2) was 663 nM and the potency estimated from few doses ([4]; compound concentrations: 100 nM and 1000 nM (sheet 'Samples'), CATDS: 5.4268483350181501E-2) was 1510 nM.
In the case of `Fc1ccc(-c2ncn(C3CCNCC3)c2-c2ccnc(Oc3ccc4c(c3)OCO4)n2)cc1` [SB-250715], the potency estimated from few doses [1, 14] is reported as 2330 nM, the potency estimated from few doses [2, 14] is reported as 1360 nM and the potency estimated from few doses [4, 14] is reported as 1920 nM.
Molecule `Cl.Oc1ccc2ncnc(Nc3ccc(OCc4ccccc4)cc3)c2c1` [GI262866A] has a potency estimated from few doses [5, 14] of 106 nM.
`COc1cc2ncn(-c3cc(O[C@H](C)c4ccccc4Cl)c(C(N)=O)s3)c2cc1OC` [GSK237701A] gave a potency estimated from few doses [13] of 756 nM.
In the case of `COc1ccccc1-c1cc(/C=C2\C(=O)Nc3ncc(Br)cc32)cc(Br)c1O` [GW442130X], the potency estimated from few doses [10, 14] is reported as 646 nM, the potency estimated from few doses [1, 14] is reported as 1540 nM and the potency estimated from few doses [2, 14] is reported as 1120 nM. The potency estimated from few doses [4, 14] was 1450 nM and the potency estimated from few doses [12, 14] was 592 nM.
